The values that follow come from PubChem BioAssay (NCI).

Compounds without any hit were thinned out: in the full panel of roughly 79,000, 15% have a hit. Unmarked numbers belong to inactive results. The source made the active and inactive calls. No stated cut-off is given here; in the data, active means growth inhibition above about 70%; inactive means the rest.

Assay [1] can be described thus: NCI Yeast Anticancer Drug Screen. Data for the rad50 strain (AID 155).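 Further: 0% = growth of vehicle-only cultures of the same strain.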 The following applies: S. cerevisiae rad50 strain growth inhibition; at 50.0 µM; active compounds read high. A digest of the protocol:
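Cells are treated with compound, grown, and their growth is then scored against vehicle-only cultures of the same repair-deficient yeast strain.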

Assay [2] is described as follows: NCI Yeast Anticancer Drug Screen. Data for the mec2-1 strain (AID 157). As to conditions: S. cerevisiae mec2-1 strain, at 50.0 µM, active compounds read high. A digest of the protocol: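 mec2-1 yeast strain, carrying an alteration in DNA damage repair or cell cycle control, was exposed to compounds; growth inhibition was measured relative to vehicle-treated controls.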

The nature of assay [3]: NCI Yeast Anticancer Drug Screen. Data for the sgs1 mgt1 strain (AID 161).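 Further: 0% = growth of cultures given vehicle only.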 As to conditions: S. cerevisiae sgs1 mgt1 strain, at 50.0 µM, active compounds read high. A digest of the protocol: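 This yeast growth screen uses a strain with defined DNA-repair lesions; compound-treated growth is compared with vehicle-treated growth.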
Assay [4] in a line: NCI Yeast Anticancer Drug Screen. Data for the cln2 rad14 strain (AID 165).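 Further: 0% = growth equal to vehicle treated cultures.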 As to conditions: S. cerevisiae cln2 rad14 strain, at 50.0 µM, active compounds read high. The essentials:
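Yeast carrying cln2 and rad14 alterations (cell cycle control and DNA damage repair) were exposed to compounds. Growth inhibition was measured against vehicle-treated controls.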

A short description of assay [5]: NCI Yeast Anticancer Drug Screen. Data for the bub3 strain (AID 167). The following applies: S. cerevisiae bub3 mutant strain, at 50.0 µM, active compounds read high. A digest of the protocol: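 Part of a panel of yeast mutants defective in DNA damage repair or cell cycle regulation. Each strain is grown with compound, and inhibition is calculated relative to solvent-treated cultures.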

Assay [6] in a line: NCI Yeast Anticancer Drug Screen. Data for the mlh1 rad18 strain (AID 175). As to conditions: S. cerevisiae mlh1 rad18 strain growth inhibition; at 50.0 µM; active compounds read high. A digest of the protocol:
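Growth inhibition of the yeast strain was measured after compound exposure and expressed relative to vehicle-treated controls. The strain carries defined defects in DNA damage repair.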

Regarding `CCCCOC(=O)c1ccc(OC(=O)Nc2ccc(Cl)cc2)cc1`, the growth inhibition in assay [1] was 10.4%; in assay [2], 42.3%; in assay [3] it was 39%; in assay [4] it was -11.2%; in assay [5], 78.7% (active); in assay [6] it was 30.2%.

Take `CN1CCN(CCCO)CC1`: the growth inhibition in assay [1] is -15.2%; in assay [2] it was 3.3%; in assay [3], -8.85%; in assay [4], -16.4%; in assay [5] it was 5.05%; in assay [6], -0.25%.

On to `O=[N+]([O-])c1ccc(N/N=C2/CC3=C2CCCCCCCCCC3)c([N+](=O)[O-])c1`, for which the growth inhibition in assay [1] is -6.35%; in assay [2], -4.95%; in assay [3] it was 11%; in assay [4] it was -14.2%; in assay [5] it was -2.15%; in assay [6], -13.4%.

With `C/C(=N\N=C(/C)c1ccc(-c2ccccc2)cc1)c1ccc(-c2ccccc2)cc1`, the growth inhibition is 1.2% in assay [1]; -27.8% in assay [2]; 19.1% in assay [3]; 2.2% in assay [4]; 20.8% in assay [5]; 13.3% in assay [6].

As for `C1CCCN(NC2=NCCO2)CC1`, the growth inhibition was 18.8% in assay [1]; 4.8% in assay [2]; 7.3% in assay [3]; 5.95% in assay [4]; 1.45% in assay [5]; 25.9% in assay [6].

`CCOC(=O)C1CC(=O)N(Cc2ccccc2)C(=O)N1` (stereo unspecified): the growth inhibition was -11.1% in assay [1]; 1.8% in assay [2]; -17.6% in assay [3]; -16.9% in assay [4]; 22.1% in assay [5]; -3.5% in assay [6].

As for `COc1ccc(/C=N/N2CN(C(CC(N)=O)C(=O)O)P(Nc3ncccn3)N=C2N)cc1OC` (stereo unspecified), the growth inhibition in assay [1] is 7.55%; in assay [2], -3.9%; in assay [3] it was 0.4%; in assay [4] it was -20.9%; in assay [5] it was 6.65%; in assay [6] it was 8.35%.

Take `O=C1Nc2ccccc2C2Cc3c([nH]c4ccccc34)CC12` (stereo unspecified): the growth inhibition in assay [1] is 47%; in assay [2], 20.1%; in assay [3] it was 3.8%; in assay [4] it was 31.1%; in assay [5] it was 7.4%; in assay [6] it was 20.9%.

As to `C1CCN(c2nsc(N3CCCCC3)n2)CC1`, the growth inhibition was -13.7% in assay [1]; -5.15% in assay [2]; 2.95% in assay [3]; -52.1% in assay [4]; -14.6% in assay [5]; 18.2% in assay [6].

In the case of `CCOC(=O)C(Cl)C(C)(O)c1ccccc1` (stereo unspecified), the growth inhibition is 11.2% in assay [1]; -3.65% in assay [2]; 11.9% in assay [3]; -46.7% in assay [4]; 5.8% in assay [5]; 17.8% in assay [6].

With `CC(=O)OCCCC(CCCOC(C)=O)OC(C)=O`, the growth inhibition was -7.7% in assay [1]; -6.85% in assay [2]; 12.2% in assay [3]; -12.8% in assay [4]; 5.25% in assay [5]; 29.2% in assay [6].

For the compound `CN(C)CCCN1c2ccccc2Sc2cnccc21`, the growth inhibition was 7.6% in assay [1]; -8.2% in assay [2]; -0.2% in assay [3]; -0.05% in assay [4]; -1.45% in assay [5]; 15.3% in assay [6].

`COc1ccc(C2C3=C(COC3=O)Oc3cc4c(cc32)OCO4)cc1OC` (stereo unspecified): the growth inhibition in assay [1] is -21.5%; in assay [2], -33%; in assay [3], -17.9%; in assay [4], -3.95%; in assay [5], 5.45%; in assay [6], -10.8%.

In the case of `CC(C)(C)OC(=O)N[C@H]1CCN(C2CCCCC2)C1=O`, the growth inhibition was -34.9% in assay [1]; -10.1% in assay [2]; -22.1% in assay [3]; 7.75% in assay [4]; -6.4% in assay [5]; -62.5% in assay [6].

Consider `Nc1[nH]c(=O)nc2c1ncn2C1OC(CO)C(O)C1O` (stereo unspecified), for which the growth inhibition in assay [1] was -10.3%; in assay [2], -27.6%; in assay [3] it was -12.3%; in assay [4] it was -3.65%; in assay [5], -4.25%; in assay [6], -10.2%.

As for `CC1(C)CC(C#N)CC(C)(C)N1O`, the growth inhibition in assay [1] was 1.9%; in assay [2], -0.75%; in assay [3], 0.5%; in assay [4], -20.9%; in assay [5], -4.8%; in assay [6], -0.95%.

With `Nc1ncnc2c1nnn2C1C=CC(COS(N)(=O)=O)C1` (stereo unspecified), the growth inhibition is 12.2% in assay [1]; 3.75% in assay [2]; 3.7% in assay [3]; -6% in assay [4]; 8.25% in assay [5]; 18.6% in assay [6].

Regarding `CN(/N=C/c1ccccn1)C1=NCCCCN1`, the growth inhibition in assay [1] is -33.5%; in assay [2] it was 3.15%; in assay [3] it was -23.1%; in assay [4] it was 22.2%; in assay [5] it was 8.9%; in assay [6] it was -8.65%.

As to `O=C1CSc2nc3c(Cl)cc(Cl)cc3c(=O)n21`, the growth inhibition in assay [1] was 15.7%; in assay [2] it was 24.6%; in assay [3], 54.1%; in assay [4] it was 8.2%; in assay [5], 30.2%; in assay [6] it was 46.1%.

As for `O=[N+]([O-])c1cccc(C2=NOC3CCCC23)c1` (stereo unspecified), the growth inhibition was 17.6% in assay [1]; -7.6% in assay [2]; 15.2% in assay [3]; 13.8% in assay [4]; -8.3% in assay [5]; 16.9% in assay [6].

As for `c1cncc(CSc2ncnc3nc[nH]c23)c1`, the growth inhibition was 11.8% in assay [1]; -24.4% in assay [2]; -20.1% in assay [3]; -21.7% in assay [4]; -48.4% in assay [5]; -10.5% in assay [6].
